In ChEMBL document CHEMBL4513216, “Probing the Open Global Health Chemical Diversity Library for Multistage-Active Starting Points for Next-Generation Antimalarials” (ACS Infect Dis, 2020) one finds INHIBITION data, which are given here for 69 compounds.

The structures appear in SMILES notation. In all, about 69,000 compounds went through this assay and about 8,600 (12%) showed an effect of 50% or more. The entries come from a sample that favours strong results as a whole.

The assay has as its system Plasmodium berghei. As to the kind of experiment: Screen against P. berghei liver stage (PbLuc), transformed with Luciferase, at 10uM. Type of assay: functional, HepG2. The settings on record: tested at 10 uM.
On to `COc1ccc(CN2C[C@H]3CCC[C@@H](CN(C)C4CC4)[C@H]3C2)cn1`, for which the INHIBITION is -15.3%.

For `Cc1cc(CN2CCN(C(=O)NC(C)c3ccncc3)CC2)on1` (centres undefined), the INHIBITION is on record as 14.9%.

In the case of `CCCn1nc(C)c(CNS(=O)(=O)NCc2ccccc2)c1C`, the INHIBITION came out at -8.66%.

In the case of `COCCN1C[C@@H](C)[C@@]2(COCCN(C(=O)c3ccccn3)C2)C1`, the INHIBITION is listed as 36.2%.

Take `CC1(c2ccc(Br)cc2)CC(=O)N(CCC(N)=O)C1=O` (centres undefined): the INHIBITION stood at -48.3%.

`CNC(=O)c1cc(S(=O)(=O)C(C)C)cs1`: the INHIBITION was determined as 24.1%.

With `COC1CCN(C(=O)c2ccccc2NCc2cccnc2)CC1`, the INHIBITION came out at -30%.

`O=C(NC1CCC(O)CC1)c1cnc2c(cnn2C2CCCC2)c1` (centres undefined): the INHIBITION worked out at 11.3%.

Take `CC(O)CN(C)S(=O)(=O)c1ccc(C#N)cc1F` (centres undefined): the INHIBITION is 64.6%.

Turning to `CC(C)NC(=O)NCCCc1cccc(F)c1`, the INHIBITION is 12.2%.

In the case of `Cc1ccc(N2CCO[C@H]3CN(Cc4cnn(C)c4)C[C@H]32)nn1`, the INHIBITION was 25.6%.

For the compound `Cc1noc(C)c1CN1CC[C@H]2OCC[C@@H](C(=O)NCC3CC3)[C@H]2C1`, the INHIBITION is reported as 54.7%.

Regarding `CCn1cc(CN(C)S(=O)(=O)c2ccc(C)c(C)c2)cn1`, the INHIBITION was 10.1%.

Consider `CCCc1nc(C)cc(NCCc2nnc(N)s2)n1`, for which the INHIBITION came out at -16.9%.

Consider `COCCN1CC(=O)N(C(C)C)C(C)(C)C1`, for which the INHIBITION is on record as -1.3%.

On to `COc1cccc(CN2C[C@@H]3COC[C@]3(COc3cccnc3)C2)c1`, for which the INHIBITION is recorded as 67.2%.

Consider `Cc1ccc(CN2CCCC3(CCN(Cc4ccc(C)o4)C3)C2)o1` (centres undefined), for which the INHIBITION amounted to 74.7%.

For the compound `Cc1cnc(CNS(=O)(=O)CCC2CCCO2)o1` (centres undefined), the INHIBITION is given as 57.7%.

For `CCC(=O)Nc1cccc(OCC(=O)N(C)Cc2nc(C)c[nH]2)c1`, the INHIBITION is recorded as 3.82%.

`Cc1ccccc1OC1CCN(CC(=O)Nc2cnn(C)c2C)CC1`: the INHIBITION is reported as 33.2%.

For the compound `CCn1cc(NC(=O)NCC(C)N(C)C2CC2)cn1` (centres undefined), the INHIBITION was determined as -62.8%.

As to `CCC1(CO)CCCN(c2ncccc2C#N)C1` (centres undefined), the INHIBITION was 5.14%.

Turning to `CC(=O)NCC1CCC2(CCN(c3ncc(C)cn3)CC2)O1` (centres undefined), the INHIBITION turned out to be -4.21%.

`C=C(C)CNCC1(O)CCCN(Cc2ccc(F)c(F)c2)C1=O` (centres undefined): the INHIBITION amounted to 41.7%.

Turning to `Cc1nn2c(-c3snnc3C)nnc2s1`, the INHIBITION was determined as 61.8%.

In the case of `Cc1noc(OCCOc2ccc(C#N)cc2)n1`, the INHIBITION is listed as 18.6%.

For the compound `CC(C)N1CCCC(c2cc(C(F)(F)F)nc3nccn23)C1` (centres undefined), the INHIBITION is 3.03%.

With `Cc1noc(CN2CCN(c3cncc(Cl)n3)CC2)n1`, the INHIBITION is on record as 5.05%.

On to `c1cc(-c2nn3c(CN4CCOCC4)nnc3s2)ccn1`, for which the INHIBITION came to 26.7%.

As to `Cc1nnsc1CN1C[C@H]2CC[C@@H](C1)N(Cc1c(C)noc1C)C2=O`, the INHIBITION came out at -42.9%.

Take `Nc1nccc(N2C[C@@H](CN3CCCCC3)[C@@H](CO)C2)n1`: the INHIBITION is -2.39%.

Consider `O=C(CCn1c(C(F)(F)F)cc2cccnc21)NC1CCCC1`, for which the INHIBITION worked out at 8.72%.

On to `Cc1cc(N2CCC(CC(N)=O)CC2)nc(-c2ccncc2)n1`, for which the INHIBITION is given as 16.1%.

Turning to `NC(=O)Cn1c(CO)cnc1SCc1ccccc1Cl`, the INHIBITION is reported as -4.01%.

On to `Cc1cc(N(C)C)nc(C2COCCN2Cc2nccn2C)n1` (centres undefined), for which the INHIBITION is 20.6%.

Consider `CC(C)CSCCN1CCCN(S(C)(=O)=O)CC1`, for which the INHIBITION is given as 75.6%.

Turning to `Cc1cc(CCC(=O)NCc2nccn2C)ccc1Br`, the INHIBITION is reported as 46.1%.

As for `COc1ccccc1CNc1c(N2CCN(C(C)=O)CC2)c(=O)c1=O`, the INHIBITION amounted to -19.2%.

Turning to `Cc1nc(C)c(CN2CCOC[C@H](Oc3ccccc3)C2)s1`, the INHIBITION worked out at 71.4%.

With `CCOC(=O)C1=NOC(Cc2cc(OC)c3c(c2)OCO3)C1` (centres undefined), the INHIBITION was 60%.

Regarding `CN1CCC(N2CCC(CN(Cc3ccncc3)C3CCC3)CC2)CC1`, the INHIBITION was 53.8%.

In the case of `CN(Cc1ccn[nH]1)Cc1c[nH]nc1-c1ccc(F)cc1`, the INHIBITION was found to be 77.2%.

Consider `Cc1nc(C)c(C)c(N2CCC(O)(c3ccc(F)cc3)CC2)n1`, for which the INHIBITION is 25.5%.

As for `CC(C)CC(=O)N1Cc2ccccc2CC1C(=O)Nc1nccs1` (centres undefined), the INHIBITION was determined as 31.6%.

For `COc1ccc(Oc2cccnc2)cc1CN1CCCC1`, the INHIBITION turned out to be 49.4%.

As for `O=C(C1CC=CC1)N1C[C@H]2CN(Cc3ccncc3)C(=O)[C@H]2C1`, the INHIBITION worked out at 56.6%.

As for `Cc1cccc(NC(=O)CN(C)C(=O)c2ccc(-n3cccc3)nc2)n1`, the INHIBITION is 8.08%.

Consider `O=C1CCc2cc(S(=O)(=O)NC(=O)c3ccc4c(c3)COC4)ccc2N1`, for which the INHIBITION was found to be 62.9%.

For `CCN1CCCC(CNC(=O)C2(c3cccc(Cl)c3)CC2)C1` (centres undefined), the INHIBITION came out at -2.42%.

As to `Cn1ccnc1CN1CCC(F)(F)C2(CCN(c3cnccn3)C2)C1` (centres undefined), the INHIBITION stood at -38.9%.

As for `CCCN(Cc1nnnn1C1CC1)CC1COc2ccccc2O1` (centres undefined), the INHIBITION was -16.6%.

For `NC(=O)c1cc2c(nc1N1C[C@H]3OC(=O)N(C4CCCC4)[C@H]3C1)CCC2`, the INHIBITION is reported as 5.05%.

`O=C(c1cccc(F)c1)N1CCOC(c2nc(-c3ncccn3)no2)C1` (centres undefined): the INHIBITION worked out at 13.1%.

Regarding `Cc1ccc(N2CCCc3sc(C(=O)NCCC#N)nc32)nn1`, the INHIBITION was 35.8%.

Regarding `CC(C)N(Cc1cccc(Cl)c1)Cc1nc2c(cnn2C)c(=O)[nH]1`, the INHIBITION is recorded as 15.6%.

As for `CSc1ccc(-c2nc(CN3CCC(C(N)=O)CC3)c(C)o2)cc1`, the INHIBITION was determined as -10.2375%.

With `O=C(CN1CCN(CC(O)C2CC2)CC1)NCc1ccc(F)cc1` (centres undefined), the INHIBITION worked out at 1.58%.

For the compound `Cc1cnccc1CN(C)C1CCN(c2ncnc3[nH]cnc23)CC1`, the INHIBITION is given as 48.9%.

Turning to `CCS(=O)(=O)NCCCn1ncc2c(C)cccc21`, the INHIBITION is listed as 4.35%.

As to `O=C(Cn1nc(-c2ccc(F)cc2)oc1=O)NCCc1ccccc1`, the INHIBITION is given as 27.6%.

Turning to `CC(C)c1ncc(CN2CCC(c3n[nH]cc3C(=O)N(C)C)C2)cn1` (centres undefined), the INHIBITION worked out at 10.9%.

In the case of `CC[C@@H]1N(CC2CC2)CCC[C@]12CCC(=O)N2`, the INHIBITION is reported as 65.9%.

On to `CN(C)C(=O)CCC[S+]([O-])Cc1ccc(F)c(F)c1` (centres undefined), for which the INHIBITION came out at 31.5%.

As for `Cc1ccc(-c2cc(C3CCNCC3)nc(C)n2)cc1`, the INHIBITION is 6.26%.

For the compound `Cc1ccc2cc(C3(O)CCN(C(=O)CN4CCCC4)CC3)ccc2n1`, the INHIBITION is listed as -9.67%.

As for `CCCC(O)CN1CCC(=O)N(Cc2ccccc2)Cc2ccccc21` (centres undefined), the INHIBITION was -30%.

Turning to `CC(=O)N1[C@H](Cn2cncn2)C[C@@H]2CN(c3ncc(F)cn3)CC[C@@H]21`, the INHIBITION is recorded as 21.3%.

In the case of `CC(Cn1cccn1)NC(=O)Cc1csc(C(C)C)n1` (centres undefined), the INHIBITION is recorded as 0.914%.

With `O=C(NCCC1COc2ccccc2O1)c1ccc(-c2cc[nH]n2)nc1` (centres undefined), the INHIBITION is listed as -21.6%.
